Among all 48,000 compounds or so, about 13,000 (27%) showed an effect of 50% or more. The list shows a part of the results.
system: Wolbachia pipientis; assay: Anti-Wolbachia Cell-Based Screen; type: functional; design: scale not given: in the data most compounds retested in dose-response had high values; conditions: 5 µM

Row | Structure (SMILES) | Percent Effect [%]
1 | Cn1cc(CNc2cnn(CC3CCCO3)c2)c(-c2ccncc2)n1 (stereo not given) | 4.968
2 | Cc1nc(CN2CCCC(NCCOc3ccccc3)C2)no1 (stereo not given) | -9.342
3 | CSCC(C)(O)CNC(=O)c1ccc(F)cc1Cl (stereo not given) | 16.17
4 | CCN(C(=O)C1CCC1)C(c1cccnc1)c1ccc2c(c1)CCO2 (stereo not given) | -9.854
5 | Cc1csc(N2CCCN(C(=O)C(C(C)C)n3cncn3)CC2)n1 (stereo not given) | -4.935
6 | COc1cc(NC2CCCNC2)cc(OC)c1 (stereo not given) | -9.333
7 | Cn1c(-c2cccs2)nn(CCNS(=O)(=O)c2ccccc2Cl)c1=O | 11.66
8 | CCc1nc(C)c([C@H]2CN(C)C[C@@H]2C(=O)Nc2ccc(OC)nc2)[nH]1 | 6.695
9 | O=C(COCC1CCCO1)N(Cc1cccnc1)c1ccc(F)cc1 (stereo not given) | 100.3
10 | Cc1ncoc1C(=O)N1C[C@@H]2COC[C@]2(c2nnc(C3CC3)o2)C1 | 19.81
11 | Cc1nccn1C1CCCN(C(=O)c2cccc3c2OCO3)C1 (stereo not given) | 116.3
12 | O=C(O)[C@@H]1CCN(C(=O)c2ccccn2)[C@@H]1c1ccc(F)cc1 | 129.5
13 | COc1ccc(CN2CCO[C@H]3CN(C(C)=O)CC[C@H]3C2=O)cc1 | -1.641
14 | CC(=O)N1CCCC(C(=O)NCCc2ccc(F)c(Br)c2)C1 (stereo not given) | 78.71
15 | O=C(N1CCOCC1)N1C[C@H]2CC[C@@H]1CN(C1Cc3ccccc3C1)C2 | 12.43
16 | COCCc1noc(CN(C)C(=O)C2COc3ccccc3C2)n1 (stereo not given) | -1.856
17 | CCCn1nnnc1CSc1nccn1C | 1.571
18 | COCCc1noc(CN(C)C2CCCN(c3ccc(C)nn3)C2)n1 (stereo not given) | -2.157
19 | Cc1cc(C)nc(NC2CC(=O)N(C(C)(C)C)C2)n1 (stereo not given) | -13.08
20 | Cc1cnn(CC(=O)Nc2cc(-n3nnnc3C3CC3)ccc2F)c1 | -3.572
21 | CC(C)(C)OC(=O)N[C@H]1CCN(c2cncc(Br)c2)C1 | 4.915
22 | CNC(=O)CSc1nc2c(cnn2Cc2ccc(F)cc2)c(=O)[nH]1 | -13.84
23 | CC(C)Cn1cnc(S(=O)(=O)NCCc2nnc3ccccn23)c1 | 8.202
24 | Cc1ccccc1CN1CCCN(C2CCOC2=O)CC1 (stereo not given) | 1.458

Row | Structure (SMILES) | Percent Effect [%]
25 | CN(C)C(CNC(=O)c1nc(N2CCOCC2)ncc1Cl)c1ccco1 (stereo not given) | -7.125
26 | CCOc1ccccc1OC1CCN(Cc2ccn(C)c(=O)c2)CC1 | 96.61
27 | CCC(=O)CNC(=O)CCn1nc2ccccn2c1=O | -17.3
28 | CC(C)[C@H](NS(C)(=O)=O)C(=O)NCc1cc(-c2ccccc2)nn1C | 107.7
29 | CC(C)(O)c1cn(C2CCN(C(=O)CCC3CCCC3)CC2)nn1 | 7.362
30 | O=C(Nc1nc(-c2ccccc2)ns1)N1CCC(F)CC1 | -10.12
31 | COc1ccc(OC)c(Sc2ncccc2C(=O)NCCSC)c1 | 104.4
32 | OC1(CNC2CCN(c3ccccn3)CC2)CCc2ccccc21 (stereo not given) | 6.779
33 | CC(C)c1nnc(NCCS(C)(=O)=O)s1 | -6.765
34 | O=C(O)C(F)(F)F.O=C(c1cnccn1)N1CCc2ncnc(-c3cccnc3)c2CC1 | -7.804
35 | COCC(=O)Nc1ccc([C@@H](O)[C@H]2COCC(=O)N2CC(C)C)cc1 | 0.04576
36 | Cc1ccc(C(=O)Nc2ccccc2F)n1C | 94.36
37 | Cc1ccc(C)c(C(=O)Nc2ccc(OC3CCN(C)CC3)cc2)c1 | -4.844
38 | CN(Cc1ccncc1)C(=O)[C@H]1CSCN1C(=O)OC(C)(C)C | 103.4
39 | COCC(O)CN1CCC(=O)N(Cc2ccccc2)Cc2ccccc21 (stereo not given) | 97.49
40 | Cc1nn(-c2ccccc2)cc1C(=O)N1CCCC(n2cccn2)C1 (stereo not given) | 7.584
41 | O=C(NCCO)C1(Cc2cc(-c3ccc(F)cc3F)no2)CCOCC1 | -8.546
42 | CS(=O)(=O)N1CCCC12CCCN(C(=O)c1ccc[nH]1)C2 (stereo not given) | -4.016
43 | Cc1nnc([C@H]2CCN(CCCc3ccccc3)C2)o1 | -2.923
44 | O=C(CCc1c(F)cccc1F)N1CCCCC1Cn1cccn1 (stereo not given) | 126.8
45 | O=C(CN1CCCC1)N1CCCC1c1nc(O)cc(-c2ccccn2)n1 (stereo not given) | 91.97
46 | COCCN1CCN(CC(C)(O)c2cccc(C(F)(F)F)c2)CC1 (stereo not given) | 78.04
47 | CN(C)Cc1n[nH]c2c1CCN(Cc1cccs1)C2.O=C(O)C(F)(F)F.O=C(O)C(F)(F)F | -7.744
48 | CNC(=O)c1cc2c(s1)CCN(C(=O)CCC1CCCN(C)C1)C2 (stereo not given) | -26.69

Row | Structure (SMILES) | Percent Effect [%]
49 | CCn1nc(C)c2nc(C(C)C)nc(NCCOC)c21 | -9.329
50 | CCc1nc(CC(=O)N2CCOCC2c2ncon2)cs1 (stereo not given) | -4.331
51 | Cc1cc(-c2ccc(=O)n(C3CCN(C(=O)C4CC4)CC3)n2)c(C)o1 | 96.13
52 | CN(C)CCN1C(=O)CCC12CCN(C(=O)CC1CC1)CC2 | 92.35
53 | CN(c1cccc(C#N)c1)S(=O)(=O)c1cc(C(=O)O)ccc1Cl | -8.921
54 | O=C(Nc1ccc2c(c1)OC1(CCCC1)O2)c1ccc(=O)[nH]n1 | -12.04
55 | COc1ccc2c(c1)CC(NCCCn1nc(C)nc1C)CC2 (stereo not given) | 101
56 | CC(Oc1ccc(S(C)(=O)=O)cc1)C(=O)NC(N)=O (stereo not given) | -0.9866
57 | COCCCC1(C(=O)O)CCCN(Cc2cc3c(cc2C)OCCO3)C1 (stereo not given) | -2.058
58 | CC(C)C(C(=O)N1CCN(Cc2ccncc2)CC1)n1cncn1 (stereo not given) | -9.917
59 | CCN(C(=O)c1ccc2nncn2c1)C(C)Cc1ccc(OC)cc1 (stereo not given) | 0.4912
60 | Cc1cnn(CC2CCCN2C(=O)c2cc(O)nc3ccccc23)c1 (stereo not given) | 145.5
61 | c1cc2c(cc1CN1CCC(Cc3noc(C4CC4)n3)CC1)OCCO2 | 75.34
62 | Cc1cc(CN2CCN(C(=O)c3sccc3C3CC3)CC2)on1 | -1.767
63 | Cc1cc(C(=O)N2CCN[C@H](C)C2)c2ccc(F)cc2n1 | 95.19
64 | CO[C@@H]1CCN(S(=O)(=O)c2cccs2)[C@H]1Cc1ccccc1 | 7.736
65 | Cc1cc(C(=O)N2CCc3nnc(N)cc3C2)c(C)n1C1CC1 | 6.232
66 | Cc1nc(CN2CCOC(CN(C)c3cccnn3)C2)cs1 (stereo not given) | 1.717
67 | Cc1ccccc1-n1cc(CNc2ncnc3c2CCNCC3)cn1 | 113.8
68 | Cc1ccc(CN2C[C@@H]3C[C@H](C(=O)NCC4CC4)N(C)[C@@H]3C2)o1.O=C(O)C(F)(F)F.O=C(O)C(F)(F)F | 102.8
69 | CN1CCn2c(-c3ccccc3)cnc2C12CCN(CC1CC1)CC2.O=C(O)C(F)(F)F.O=C(O)C(F)(F)F.O=C(O)C(F)(F)F | -7.532
70 | CN(Cc1cccnc1)C[C@H]1OC[C@@H]2CCN(C(=O)C3CC3)C[C@@H]21.O=C(O)C(F)(F)F.O=C(O)C(F)(F)F | -29.83
71 | O=C(c1ccncc1Cl)N1CCN(Cc2ccco2)C(CCO)C1 (stereo not given) | -0.1352
72 | Cc1noc(C)c1CN1Cc2cn(C)nc2C(COCC2CC2)C1.O=C(O)C(F)(F)F.O=C(O)C(F)(F)F (stereo not given) | 0.03565

Row | Structure (SMILES) | Percent Effect [%]
73 | O=C(CC1CCCO1)NCCCC(=O)Nc1ccc(Cl)cc1 (stereo not given) | 117.3
74 | CNC(=O)[C@@H](c1ccccc1OC)N1CCC[C@H]1C(=O)N1CC[C@@H](O)C1.Cl | 4.858
75 | CC(OCC(F)(F)F)C(=O)N1CCN(S(C)(=O)=O)CC1 (stereo not given) | -14.66
76 | O=C(O)C(F)(F)F.O=C(O)C(F)(F)F.O=C(c1cnccn1)N1CCCC2(CCN(Cc3cccnc3)C2)C1 (stereo not given) | -9.392
77 | C1CN(c2nc3c(c(NC4CC4)n2)CN(CC2CCOC2)CC3)CCO1 (stereo not given) | -9.007
78 | CCS(=O)(=O)N1C[C@@H](O)[C@H](Oc2cccc(F)c2)C1 | 115.8
79 | COc1ccc(OC)c(-c2nc(CN(C)Cc3nncn3C)c(C)o2)c1 | 0.1711
80 | CCOC(=O)c1sc(NC(=O)CN2C(=O)CCC2=O)c(C#N)c1C | 132.7
81 | Cc1nc(N(C)C2CCCCC2)ncc1C(C)NC(=O)c1cscn1 (stereo not given) | -3.92
82 | O=C(N1CCC(Oc2ccncc2)C1)C1(c2cccc(F)c2)CC1 (stereo not given) | -3.42
83 | CCCN(CCC)S(=O)(=O)c1cc(NC(C)=O)ccc1C | 31.01
84 | Cc1cc(C)c2c(OCC(=O)NC(C)C)nn(C)c2n1 | -14.3
85 | COCCc1noc(CN(C)C(=O)c2cccc(N3CCCC3=O)c2)n1 | -10.13
86 | CCNC(=O)c1ccc2c(c1)nc1n2CCN(C(C)C)C1 | 109.5
87 | Cc1nc(CN2CCCC(N(C)CC(=O)Nc3cccnc3)C2)no1 (stereo not given) | 13.61
88 | COc1cccc(-c2csc(Cn3ccc(=O)[nH]c3=O)n2)c1 | -10.2
89 | COc1cc(S(=O)(=O)N2CCCc3ccccc32)cc(C(=O)O)c1OC | 4.14
90 | Cc1nn(-c2ccccc2)c2nc(C(C)(C)CN3CCN(C)CC3)[nH]c12 | 102.6
91 | O=C(c1ccc[nH]1)N1CCCn2cnc(COCC3CC3)c2C1 | -13.58
92 | Cc1[nH]nc(CCC(=O)NCC2CCCN(C3CCCC3)C2)c1C (stereo not given) | 91.65
93 | CCCN1CCC(c2nc3ccc(NCc4cccnc4)cn3n2)CC1.O=C(O)C(F)(F)F.O=C(O)C(F)(F)F.O=C(O)C(F)(F)F | -17.81
94 | CCNC(=O)CNC(=O)c1ccn(S(=O)(=O)c2ccc(C)cc2)c1 | 0.9489
95 | Cc1csc(N2CCC(NCC3(O)CCc4ccccc43)CC2)n1 (stereo not given) | -8.914

Source: ChEMBL document CHEMBL3988442, “University of Dundee, Small-Polar-MMV Screening Library” (2021)
